Compounds with a hit are over-represented: about 7.3% of the library has one in this group of screens.
Rab9 prom act – Rab9 promoter activation | Huh7 Rab9 promoter-luciferase reporter, luminescence, 24 h | Potency, µM (doses to about 9.22 µM), actives largely listed as activators | actives 2.8% (n = 320,000) | AID 485297; note: nearly all actives have a fitted effect of over 60% in size
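Rab9 promoter-driven luciferase in stably transfected Huh7 cells; 1500 cells/well rested 2 h, exposed to compound in DMSO for 24 h at 37 °C, 5% CO2. Luminescence read 10 min after adding luciferase reagent at ambient temperature.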
NPC1 promoter act – activates the NPC1 promoter; Huh7 NPC1 promoter luciferase reporter, 24 h; Potency, µM (doses to about 9.22 µM), hits mostly activators; actives 2.4% (n = 320,000); note: nearly all actives have a fitted effect of over 60% in size
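Luminescence read-out of NPC1 promoter-driven luciferase in stably transfected Huh7 cells; compounds delivered in DMSO and left 24 h at 37C, 5% CO2, qHTS titration format.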
ELG1 genotox – genotoxicity induction in ELG1-luciferase HEK293T cells | HEK293T ELG1-luciferase reporter, luminescence, 16 h | Potency, µM (doses to about 46 µM), usual class: activators | actives 1.3% (n = 330,000) | AID 504466; note: nearly all actives have a fitted effect of over 60% in size
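Reporter readout depends on ELG1 protein level, which increases with genetic stress. After 16 hr compound exposure at 37 °C, luciferase activity was quantified using ONE-Glo.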
p53 reactivator – re-activators of mutant p53; Potency, µM (highest dose often 92.2 µM), actives largely listed as activators; H1299 p53-A138V BP100-luciferase reporter, luminescence, 24 h; actives 0.063% (n = 320,000); AID 504706; note: nearly all actives have a fitted effect of over 45% in size
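p53-null H1299 cells stably carrying temperature-sensitive p53-A138V and a BP100-luciferase reporter were pinned with compounds (4-point, 1:5 series) and held 24 hrs at 37 deg C. Luminescence was read 10 min after detection reagent.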
SMN2 splice up – enhancers of SMN2 splice variant expression; HEK293 SMN2-luciferase splicing reporter, luminescence, 30-36 h; Potency, µM (highest dose often 46.1 µM), most hits filed as activators; actives 2.8% (n = 210,000); AID 1458; note: nearly all actives have a fitted effect of over 55% in size
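HEK293 cells carry an SMN2 […]–luciferase reporter in which exon 7 inclusion puts luciferase in frame. Cells were plated 10-12 h before compound addition, then incubated 30-36 h at 37C. ONE-Glo luminescence was read; sodium butyrate at 4.5 mM final served as control.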
FLuc modulator – firefly luciferase modulation, counter-screen for miR-21 project | actives 6.9% (n = 360,000) | purified FLuc, Km substrates, luminescence inhibition | Potency, µM (series often up to 57.5 µM), most hits filed as inhibitors; note: nearly all actives have a fitted effect of over 55% in size
Target sequence (P08659 whole entry, looked up): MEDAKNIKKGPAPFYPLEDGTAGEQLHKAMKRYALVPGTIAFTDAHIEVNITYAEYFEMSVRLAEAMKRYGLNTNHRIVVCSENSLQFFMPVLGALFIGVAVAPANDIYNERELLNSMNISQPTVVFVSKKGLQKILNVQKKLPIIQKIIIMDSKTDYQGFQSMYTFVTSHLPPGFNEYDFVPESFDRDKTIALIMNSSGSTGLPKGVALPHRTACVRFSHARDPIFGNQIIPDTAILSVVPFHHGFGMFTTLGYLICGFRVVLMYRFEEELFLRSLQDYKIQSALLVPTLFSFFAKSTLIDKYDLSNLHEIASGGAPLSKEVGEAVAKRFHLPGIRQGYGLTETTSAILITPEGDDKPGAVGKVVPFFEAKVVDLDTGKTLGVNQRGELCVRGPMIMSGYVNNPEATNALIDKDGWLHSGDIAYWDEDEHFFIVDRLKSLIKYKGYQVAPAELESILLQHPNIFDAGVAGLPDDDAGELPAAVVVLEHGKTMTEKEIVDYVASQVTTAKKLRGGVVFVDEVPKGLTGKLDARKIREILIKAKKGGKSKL
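Biochemical qHTS of compounds, final roughly 60 µM downward over six points, against 10 nM purified firefly luciferase using Km concentrations of substrates (10 uM D-luciferin, 10 uM ATP) in Tris acetate pH 7.5 buffer; luminescence output.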
Numbers stand for hits; [ ] = dose if it differs, or a comment. Calls come from the whole dose curve; as a rule, active = well fitted curve in the direction sought with a large enough effect; inconclusive = small, poorly fitted or top-dose-only effect, or another doubt; inactive = no such curve, though single readings can be large; an effect the other way counts as inactive or inconclusive.

Screening O=C(Nc1ccc2c(c1)OCO2)c1cnccn1 returned Rab9 prom act 2.5µM, NPC1 promoter act 3.5µM, ELG1 genotox inactive, p53 reactivator inactive, SMN2 splice up 11µM and FLuc modulator inconclusive.
Screening CCN(CC)C(=S)SCC(=O)c1ccccc1 returned Rab9 prom act 2.8µM, NPC1 promoter act 2.2µM, ELG1 genotox inconclusive, p53 reactivator inactive, SMN2 splice up 13µM and FLuc modulator 12µM.
Cc1cc(Cl)c(S(=O)(=O)N/N=C/c2ccc3c(c2)OCO3)c(Cl)c1 was read as Rab9 prom act inactive, NPC1 promoter act inactive, ELG1 genotox inactive, p53 reactivator inactive, SMN2 splice up inconclusive and FLuc modulator 15µM.
For Cc1cccc(-n2ncc3c(Nc4ccc(Oc5ccc(Cl)cc5)cc4)ncnc32)c1 the results were FLuc modulator inactive.
Screening Cc1ccc(SCC(=O)Nc2cc([N+](=O)[O-])ccc2O)cc1 returned Rab9 prom act inactive, NPC1 promoter act inactive, ELG1 genotox inactive, p53 reactivator inactive and FLuc modulator 17µM.
For Cc1cccc(N(CC(=O)NCc2ccccc2)S(C)(=O)=O)c1C the results were SMN2 splice up inactive and FLuc modulator inactive.
`CCCCC(=O)Nc1ccc(C(=O)NNC(=O)c2ccc(C)c(Br)c2)cc1` gave Rab9 prom act inactive, NPC1 promoter act inactive, ELG1 genotox inconclusive, p53 reactivator inactive and FLuc modulator inactive.
COc1ccc(Cl)cc1-c1nc(-c2ccc(Br)o2)no1 was read as Rab9 prom act inconclusive, NPC1 promoter act inconclusive, ELG1 genotox inactive, p53 reactivator inactive, SMN2 splice up inconclusive and FLuc modulator inactive.
For COc1cccc(/C=N/N2C(=O)NC3(CCCCC3)C2=O)c1O the results were Rab9 prom act inactive, NPC1 promoter act inactive, ELG1 genotox inactive, p53 reactivator inactive, SMN2 splice up inactive and FLuc modulator 13µM.
For O=c1cc(-c2ccc(Cl)cc2)oc(=O)[nH]1 the results were Rab9 prom act inactive, NPC1 promoter act inactive, ELG1 genotox inactive, p53 reactivator inactive and FLuc modulator 16.9µM.
For O=C(COc1ccc2ccc(=O)oc2c1)Nc1cccnc1 the results were Rab9 prom act inactive, NPC1 promoter act inactive, ELG1 genotox inactive[9.26 µM], p53 reactivator inconclusive and FLuc modulator inactive.
Screening CCN(CC)C(=S)SCC(=O)c1ccc(F)cc1 returned Rab9 prom act 2.5µM, NPC1 promoter act 2.5µM, ELG1 genotox inconclusive, p53 reactivator inactive, SMN2 splice up 18µM and FLuc modulator 15µM.
N/C(=N\OC(=O)c1cccc(Br)c1)c1ccccc1 was read as Rab9 prom act inactive, NPC1 promoter act inactive, ELG1 genotox inconclusive, p53 reactivator inactive, SMN2 splice up inconclusive and FLuc modulator 0.85µM.
Cc1cc(/C=C2/SC(=O)NC2=O)c(C)n1-c1ccc(N2CCOCC2)cc1 was read as Rab9 prom act inactive, NPC1 promoter act inactive, ELG1 genotox inactive, p53 reactivator inactive, SMN2 splice up inactive and FLuc modulator inactive.
Screening COc1ccc(CCNC(=O)C2CCCN(c3nc4ccccc4s3)C2)cc1OC (centres undefined) returned Rab9 prom act inactive, NPC1 promoter act inactive, ELG1 genotox inactive, p53 reactivator inactive and FLuc modulator inactive.
Screening Cc1ccc(C)c(OCC(=O)O/N=C(\N)c2ccccn2)c1 returned Rab9 prom act inconclusive, NPC1 promoter act 3.2µM, ELG1 genotox inconclusive, p53 reactivator inconclusive, SMN2 splice up inconclusive and FLuc modulator 17µM.
For COc1ccc(N(CC(=O)N2CCc3ccccc3C2)S(=O)(=O)c2ccc(C)cc2)cc1Cl the results were SMN2 splice up inactive and FLuc modulator inactive.
O=C(NCc1ccccc1F)c1ccc(CN2CC(=O)N3CCCCC3C2=O)cc1 (centres undefined) was read as FLuc modulator inactive.
COc1ccc(C2c3cc(OC)c(OC)cc3CC(=O)N2c2ccc(C)cc2)cc1 (centres undefined) was read as SMN2 splice up inconclusive and FLuc modulator inactive.
Screening O=C(O)CSc1nnc(NC(=O)c2ccc3c(c2)OCO3)s1 returned Rab9 prom act inactive, NPC1 promoter act inactive, ELG1 genotox inactive, p53 reactivator inactive, SMN2 splice up inactive and FLuc modulator 1.9µM.
